# HEK293 cAMP ctrl: counter-screen for TSHR agonists: cAMP increase in parental HEK293; parental HEK293 CNG cAMP sensor, membrane potential fluorescence; Potency, µM (doses to about 57.1 µM), inactives show top-dose activation, usual class: activators; 73,000 tested, 2.5% active; AID 938; also: % of control where 0% means no effect; nearly all actives have a fitted effect of over 55% in size
#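 Parental HEK 293 cells stably expressing a modified CNG channel (no TSHR) report cAMP rise as membrane depolarization. Membrane potential dye with 100 uM RO 20-1724 was loaded for 60 min at room temperature, then compound added for 30 min; fluorescence read at 590 nm.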
# Ub-GFP proteasome: proteasome inhibitors stabilizing ubiquitin-GFP reporter; Potency, µM (doses to about 45.9 µM), without a hit: top-dose activation (GFP accumulation), most hits filed as activators; 67,000 tested, under 10 active; Ubiquitin-GFP reporter cells, proteasome inhibition, GFP fluorescence; response scale: untreated = 0%, 10 µM MG-132 = 100%; active = well fitted activation curve with a large enough effect, not every such curve was filed as active; inconclusive = small, poorly fitted or top-dose-only effect, or another doubt; inactive = no such curve, though single readings can be large or run the other way
#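 U2OS cells expressing ubiquitin(G76V)-GFP, seeded overnight in 0.5% FBS medium, then treated 4 hr at 37 C across 46 uM to 2.9 nM. GFP-positive cells counted by laser cytometry (488 ex/515 em); %activity scaled between basal and 10 uM MG-132.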
# USP2a inh: blocks human ubiquitin-specific protease USP2a; AID 927; Potency, µM (highest dose often 38.3 µM), inactives show at the top dose activity change, negative = inhibition, most hits filed as inhibitors; 60,000 tested, 0.1% active; USP2a enzymatic assay, qHTS inhibition; O75604; also: nearly all actives have a fitted effect of over 60% in size
# Target sequence (O75604 whole entry, looked up): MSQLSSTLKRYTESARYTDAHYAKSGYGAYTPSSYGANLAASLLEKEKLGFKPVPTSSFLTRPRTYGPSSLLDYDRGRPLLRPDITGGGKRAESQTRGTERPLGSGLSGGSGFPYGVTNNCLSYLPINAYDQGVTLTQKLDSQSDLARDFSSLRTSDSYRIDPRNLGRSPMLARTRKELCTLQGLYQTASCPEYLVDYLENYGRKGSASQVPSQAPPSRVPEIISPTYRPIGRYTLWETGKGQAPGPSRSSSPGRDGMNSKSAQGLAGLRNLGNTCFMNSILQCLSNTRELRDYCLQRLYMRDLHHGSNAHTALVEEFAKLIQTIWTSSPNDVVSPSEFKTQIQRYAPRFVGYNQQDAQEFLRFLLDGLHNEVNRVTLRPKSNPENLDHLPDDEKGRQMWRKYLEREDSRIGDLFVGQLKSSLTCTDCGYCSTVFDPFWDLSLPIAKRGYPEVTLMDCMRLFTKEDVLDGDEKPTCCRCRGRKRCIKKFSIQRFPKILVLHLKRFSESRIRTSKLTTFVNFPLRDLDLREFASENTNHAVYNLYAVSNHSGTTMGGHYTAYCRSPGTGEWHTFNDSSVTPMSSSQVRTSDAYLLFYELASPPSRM
#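 USP2 core (20nM final) preincubated 30 min RT with compound, then Ub-PLA2 20nM and NBD C6-HPC 20uM final added; buffer 20mM Tris-HCl pH 8.0, 2mM CaCl2. Fluorescence Ex 460/Em 535 read at 0 and 2.5 h; normalized to NEM.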
# TSHR agonist: TSH receptor (human) agonism; P16473; HEK293-CNG-TSHR cells (CNG channel as cAMP sensor), membrane potential dye, cAMP; Potency, µM (doses to about 57.1 µM), inactives show top-dose activation, actives largely listed as activators; 73,000 tested, 0.48% active; active = well fitted activation curve with a large enough effect in the main read-out, with a control signal flat, not every such curve was filed as active; inconclusive = small, poorly fitted or top-dose-only effect, or a change in a side signal; inactive = no such curve, though single readings can be large or run the other way; % of control where 0% means no effect;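 also: the control signal comes from parental cells without the receptor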
#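 HEK 293 cells stably expressing TSHR and a cAMP-gated CNG channel; parental CNG-only cells as counterscreen. Cells preloaded 60 min with membrane potential dye plus 100 uM RO 20-1724, then compound 30 min; fluorescence read at 590 nm.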
# GBA mod: modulators of human glucocerebrosidase | P04062 | purified enzyme, resorufin glucoside fluorescence (screen aimed at inhibitors), 20 min | Potency, µM | 48,000 tested, 1.1% active; in the data active = potency below about 15 µM; inconclusive = mostly about 16 µM to 33 µM;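 also: the screen sought inhibitors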
#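 Normal human glucocerebrosidase (0.2 nM final) was assayed with resorufin β-D-glucopyranoside (30 uM final) in 50mM citric acid/KH2PO4, 10mM sodium taurocholate, 0.01% tween-20, pH 5.9. Compounds were titrated; fluorescence (Ex 548, Em 600) read after 20 min at RT.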
# PK Bst: alters activity of Bacillus stearothermophilus pyruvate kinase; purified pyruvate kinase, luminescence ATP production; ribose 5-phosphate activator present at AC10; Potency, µM; 51,000 tested, 1.2% active; AID 361; in the data active = potency below about 11 µM; inconclusive = mostly about 12 µM to 25 µM;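 the screen sought inhibitors and activators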;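 also: scaled between full activation by ribose 5 phosphate and full inhibition by luteolin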
# An asterisk follows results filed as active; i = inactive; ? = inconclusive; . = no result shown; [ ] = another dose, or the depositor's remark. Most compounds without a hit are left out; they make up all but 4.1% or so of the library. Unless noted, calls follow the shape of the dose curve; as a rule, active = well fitted curve in the direction sought with a large enough effect; inconclusive = small, poorly fitted or top-dose-only effect, or another doubt; inactive = no such curve, though single readings can be large; an effect the other way counts as inactive or inconclusive. Potency is read from the fitted curve at half-maximal effect.
SMILES,HEK293 cAMP ctrl,Ub-GFP proteasome,USP2a inh,TSHR agonist,GBA mod,PK Bst
CCCn1cnc2c(c1=O)c1nc3ccccc3nc1n2Cc1ccccc1OC,13.8%,.,21.4%,3.5%,>76.9,>57
CN(C)c1ccc(NC(=O)CN2CCN(S(=O)(=O)c3cc(Cl)ccc3Cl)CC2)cc1,3.9%[2.29 µM],11.0%,11.5%,-20.8%,?,9.45*
Oc1ccc2ccccc2c1/C=C\c1ccc2c(Br)cc(Br)c(O)c2n1,4.0%[11.4 µM],0.6%[9.17 µM],.,-5.0%[11.4 µM],.,.
CCOC(=O)C1C(=O)NC(N2CCCCC2)=NC1c1ccccc1 (centres undefined),1.8%,3.2%,-7.3%,8.8%,>76.9,>57
C[C@@H](C(=O)N[C@@H](CO)Cc1ccccc1)[C@@H]1C[C@@]1(C)[C@@H](NC(=O)OCc1ccccc1)c1ccccc1,-1.9%,.,.,17.6%,.,.
CC(=O)O[C@H]1CC[C@@]2(C)C(=CC[C@@H]3[C@@H]4CC[C@H](c5cc(C(F)(F)F)n(C(C)=O)n5)[C@]4(C)CC[C@@H]32)C1,8.9%[11.4 µM],-6.2%[9.17 µM],.,3.4%[11.4 µM],.,.
O=C(NC1CCCCCC1)c1c(O)c2ccccc2[nH]c1=O,11.8%,2.3%,2.7%,9.0%,11.4*,.
COc1ccc(/C=C/N(CCc2ccc(OC)c(OC)c2)C(=O)C(F)(F)F)cc1,28.7%[11.4 µM],.,.,20.4%[11.4 µM],.,.
CC(C)(C)NC[C@H](O)c1cc(O)cc(O)c1,15.8µM*,-0.3%[20.5 µM],4.7%[17.1 µM],?,.,.
COc1ccc2c(-c3cccnc3)cc(=O)[nH]c2c1,-1.9%,3.5%,-5.6%,3.7%,8.92*,>57
CCOC(=O)c1c(NC(=O)c2nn(CC)cc2Br)sc2c1CCCCC2,-2.3%,4.8%,17.1%,7.1%,5.22*,>57
CN(c1ccc(C(=O)Nc2nccs2)cc1)S(=O)(=O)c1ccccc1,31.6µM*,5.3%,22.9%,?,.,>57
COc1ccc(Nc2nc(N)nc(CN3CCC(Cc4ccccc4)CC3)n2)cc1,5.6%,0.2%,.,-5.9%,.,.
CCOC(=O)c1[nH]c(C)c(C(=O)NC2CCCCCC2)c1C,14.7%,3.7%,14.8%,12.7%,>76.9,>57
Oc1ccc(Nc2nc(NCC3CCCO3)c3ccccc3n2)cc1 (centres undefined),-13.4%,-5.3%,6.0%,-3.9%,?,.
COc1ccc(C(=O)CSc2nnnn2Cc2ccccc2)cc1,22.0%,-2.7%,-4.5%,15.7%,>76.9,>57
CC(=O)N1CN(Cc2ccccn2)Cc2c1sc1c2CCCC1,23.1%,0.1%,-9.0%,5.7%,15.1*,>57
CC(C)CCn1cnc2c(c1=O)c1nc3ccccc3nc1n2Cc1ccc2c(c1)OCO2,16.6%,-3.4%,2.5%,4.6%,6.09*,>57
COc1ccccc1CNC(=O)CCC(=O)Nc1nnc(C)s1,-2.6%,-2.3%,-0.9%,10.4%,>76.9,?
ON=C1CCCCC1,-28.8%,.,.,?,.,.
Cc1cc(N2CCN(C(c3ccccc3)c3ccc(Cl)cc3)CC2)n2ncnc2n1 (centres undefined),16.6%,-5.9%,.,25.1µM*,.,.
Cc1cc(=O)[nH]c(SCCOc2ccc(OC(C)C)cc2)n1,2.3%,0.2%,-0.9%,23.0%,>76.9,.
Cc1cc(-c2nnc3n2N=C(c2ccc(-c4ccccc4)cc2)CS3)n[nH]1,31.6µM*,.,36.6%,?,i,.
COC(=O)C1=C(C)NC(C)=C(C(=O)OCCN(C)Cc2ccccc2)[C@@H]1c1cccc([N+](=O)[O-])c1,-7.5%,-0.1%,5.7%,-36.9%,.,.
CCOC(=O)CN(C(=O)Cn1nnc2ccccc21)C(C(=O)NCCOC)c1ccccc1 (centres undefined),7.4%,0.6%,.,-0.9%,>76.9,>57
SMILES,HEK293 cAMP ctrl,Ub-GFP proteasome,USP2a inh,TSHR agonist,GBA mod,PK Bst
O=C(Nc1ccc(-c2nc3ccccc3[nH]2)cc1)c1ccco1,-1.9%,8.1%,10.9%,0.3%,?,3.94*
Cc1ccc(C(=O)Nc2ccccc2C(=O)NC(CC(=O)O)C(=O)O)cc1 (centres undefined),3.0%,2.3%,-1.5%,-0.6%,10.4*,.
CCn1c(C)nc2cc(-c3nnc(-c4c(-c5ccccc5)noc4C)o3)ccc21,20µM*,7.3%,62.4%,?,>76.9,>57
Cc1ccc(C#N)cc1,5.4%,.,.,-13.7%,.,.
Brc1ccccc1-c1nnc(COc2ncnc3c2cnn3-c2ccccc2)o1,25.1µM*,-3.0%,25.3%,?,>76.9,>57
CN(C)c1ccc(N/C=C/C(=O)c2ccccc2)cc1,-7.8%,-4.5%,9.1%,-13.0%,>76.9,0.422*
COc1ccc(-c2cc3nc4n(c(=O)c3s2)CCC4)cc1,-0.4%,-5.1%,12.4%,2.8%,>76.9,3.85*
c1ccc(Nc2cc(-c3ccoc3)ncn2)cc1,6.4%,12.5%,182.1%,-0.7%,.,.
N#CC1=C(N)OC2=C(CCC/C2=C/c2ccoc2)C1c1ccoc1 (centres undefined),10.1%,-2.1%,33.0%,25.1µM*,>76.9,>57
Cc1ccc(Cn2nnc3c(=O)[nH]c(C4CCN(S(=O)(=O)c5ccc(F)cc5)CC4)nc32)cc1,-6.8%,0.0%,56.6%,6.9%,5.49*,>57
Cc1cnc(CNc2ccnc(-c3ccccc3CN(C)C)n2)cn1,2.0%,-0.9%,-6.5%,4.9%,.,.
CCOC(=O)N1CCN(c2ccc(C(=O)c3cccc(F)c3)cc2)CC1,20µM*,-4.7%,-3.4%,?,.,>57
Cc1cccc(Cc2c(C)nc3nc(SCC(=O)NCc4ccco4)nn3c2C)c1,10µM*,2.7%,27.4%,?,>76.9,>57
O=Nc1c2nc3ccccc3n(O)c-2c2ccccc12,-9.7%,-13.2%,9.2%,-16.5%,>76.9,7.25*
O=C(NC1CC2CCC(C1)N2C(=O)NC1CCCCC1)NC12CC3CC(CC(C3)C1)C2 (centres undefined),3.3%,3.5%,8.3%,-4.8%,>76.9,>57
Cc1cc(C(=O)CSc2nnc(N)s2)c(C)n1CCc1ccc(F)cc1,?,-0.6%,31.2%,?,>76.9,>57
COC(=O)C/C=C\[C@@H](C)[C@@H](CO)NS(=O)(=O)c1ccc(C)cc1,-2.7%[11.4 µM],.,.,8.1%[11.4 µM],.,.
O=C(c1csnn1)N1CCC2(CC1)CCN(C(c1ccccc1)c1ccccc1)CC2,-11.6%,7.2%,111.2%,12.7%,.,.
OCCOCCNc1ncnc2c1cnn2-c1ccc(Cl)cc1,.,.,.,.,.,11*
CN(C)c1ncc2nc(CCc3ccccc3)c(=O)n(CCc3ccccc3)c2n1,?,-4.0%,15.2%,?,.,.
COc1cc(-c2nnc(SCc3c(F)cccc3Cl)o2)cc(OC)c1OC,31.6µM*,-8.3%,-2.1%,?,.,.
CCNc1ncc2nc(-c3ccc(Cl)cc3)c(=O)n(CCC#N)c2n1,11.9%,4.7%,3.3%,-2.3%,.,.
Cc1ccccc1-n1c(C)nc2ccccc21,27.7%,-6.2%,5.9%,25.1µM*,.,.
COc1ccccc1NC(=O)c1ccc(-c2ccccc2F)o1,25.1µM*,-3.3%,2.1%,?,?,>57
CN(C)c1ccc(NC(=O)CCCc2ccccc2)cc1,-10.1%,1.1%,0.9%,-16.5%,>76.9,.

# Compound activity (PubChem BioAssay)
